Drawing on PubChem BioAssay AID1508601 (ICCB-Longwood Screening Facility, Harvard Medical School, 2020), this text covers nuclei count, normalised and p53-positive nuclei, normalised for eight molecules.

A short description of test [1]: nuclear p53 accumulation, HPV+ cells – imaging, p53-positive nuclei imaging, 24 h, 48 h (AID 1508601). As to conditions: 24/48 h.
Test [2] deals with Cellular tumor antigen p53 (Homo sapiens) (UniProt P04637). Described as above. To be noted: 24/48 h, stronger effect = higher value.
The mark [3] stands for this setting: measured here: cell number at 24 h, Library stock concentration: 10 mM.
Where [4] appears, read: measured here: cell number at 48 h, Library stock concentration: 10 mM.
The mark [5] stands for this setting: Library stock concentration: 10 mM.
Where [6] appears, read: measured here: p53 positive nuclei at 24 h, Library stock concentration: 10 mM.
The mark [7] stands for this setting: measured here: cell number at 24 h, Library stock concentration: 3.33 mM.
[8] abbreviates: measured here: cell number at 48 h, Library stock concentration: 3.33 mM.
The mark [9] stands for this setting: Library stock concentration: 3.33 mM.
[10] abbreviates: measured here: p53 positive nuclei at 24 h, Library stock concentration: 3.33 mM.
[11] abbreviates: measured here: cell number at 24 h, Library stock concentration: 80 uM.
Where [12] appears, read: measured here: cell number at 24 h, Library stock concentration: 400 uM.
Where [13] appears, read: measured here: cell number at 24 h, Library stock concentration: 2 mM.
Where [14] appears, read: measured here: cell number at 48 h, Library stock concentration: 80 uM.
The mark [15] stands for this setting: measured here: cell number at 48 h, Library stock concentration: 400 uM.
Setting [16] is: measured here: cell number at 48 h, Library stock concentration: 2 mM.
Where [17] appears, read: Library stock concentration: 80 uM.
[18] abbreviates: Library stock concentration: 400 uM.
[19] abbreviates: Library stock concentration: 2 mM.
Where [20] appears, read: measured here: p53 positive nuclei at 24 h, Library stock concentration: 80 uM.
Setting [21] is: measured here: p53 positive nuclei at 24 h, Library stock concentration: 400 uM.
Where [22] appears, read: measured here: p53 positive nuclei at 24 h, Library stock concentration: 2 mM.

Screen size: about 5,700 compounds; about 85 (1%) were called active. Cut-off read from the data, not from the text of the source: active = p53-positive nuclei above about 36% (passing the limit was not always enough); inactive = the rest. Only a selection was taken, and actives are over-represented in it overall.

Chain of Cellular tumor antigen p53 (Homo sapiens) (P04637 whole entry, looked up): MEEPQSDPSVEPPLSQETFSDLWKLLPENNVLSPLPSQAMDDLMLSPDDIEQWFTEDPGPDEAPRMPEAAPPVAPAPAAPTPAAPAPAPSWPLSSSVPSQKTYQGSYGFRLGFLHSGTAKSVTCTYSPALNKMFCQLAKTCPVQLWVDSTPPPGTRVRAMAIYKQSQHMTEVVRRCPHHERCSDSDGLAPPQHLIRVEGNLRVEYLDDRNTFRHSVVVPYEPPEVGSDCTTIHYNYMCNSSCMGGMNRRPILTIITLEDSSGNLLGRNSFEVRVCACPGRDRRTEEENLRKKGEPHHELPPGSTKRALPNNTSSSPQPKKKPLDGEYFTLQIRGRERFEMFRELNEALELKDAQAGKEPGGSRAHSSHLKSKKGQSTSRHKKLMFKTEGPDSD

As for `Cc1cc(C)c(N(Cc2ccccc2)S(=O)(=O)c2ccc(OCCNC(=O)c3cc4ccccc4o3)cc2)c(C(=O)NO)c1`, the nuclei count, normalised in test [1] (measured here: cell number at 24 h, Library stock concentration: 46 uM) is 106%; in test [1] (measured here: cell number at 24 h, Library stock concentration: 278 uM) it was 102%; in test [1] (measured here: cell number at 24 h, Library stock concentration: 1.67 mM) it was 106%; in test [1] (setting [3]), 108%; in test [1] (measured here: cell number at 48 h, Library stock concentration: 46 uM) it was 108%; in test [1] (measured here: cell number at 48 h, Library stock concentration: 278 uM) it was 104%. Also, the nuclei count, normalised in test [1] (measured here: cell number at 48 h, Library stock concentration: 1.67 mM) was determined as 111%; in test [1] (setting [4]), 119%. In addition, the p53-positive nuclei, normalised was -0.344% (inactive) in test [2] (Library stock concentration: 46 uM); -0.116% (inactive) in test [2] (Library stock concentration: 278 uM); -0.271% (inactive) in test [2] (Library stock concentration: 1.67 mM); 0.0163% (inactive) in test [2] (setting [5]); -0.21% in test [2] (measured here: p53 positive nuclei at 24 h, Library stock concentration: 46 uM); -0.21% in test [2] (measured here: p53 positive nuclei at 24 h, Library stock concentration: 278 uM). Further, the p53-positive nuclei, normalised in test [2] (measured here: p53 positive nuclei at 24 h, Library stock concentration: 1.67 mM) is -0.139%; in test [2] (setting [6]), -0.147%.

For `CN(C)Cc1c(C(=O)NCCOc2ccc(C(=O)NO)cc2)oc2ccccc12`, the nuclei count, normalised turned out to be 40% in test [1] (setting [7]) and 23.5% in test [1] (setting [8]). For the same molecule, the p53-positive nuclei, normalised in test [2] (setting [9]) is 74.6% (active); in test [2] (setting [10]), 61.4%.

As to `COc1cc(C(=O)NCc2ccc(OCCN(C)C)cc2)cc(OC)c1OC`, the nuclei count, normalised in test [1] (measured here: cell number at 24 h, concentration not given here) was 106%; in test [1] (measured here: cell number at 48 h, concentration not given here), 102%. Further, the p53-positive nuclei, normalised in test [2] (concentration not given here) is -0.214% (inactive); in test [2] (measured here: p53 positive nuclei at 24 h, concentration not given here) it was -0.0679%.

Regarding `CC(C)C1C(=O)NC(CCCN=C(N)N)C(=O)NCC(=O)NC(CC(=O)O)C(=O)NC(Cc2ccccc2)C(=O)N1C` (stereo not drawn), the nuclei count, normalised turned out to be 104% in test [1] (setting [11]); 96.6% in test [1] (setting [12]); 88.2% in test [1] (setting [13]); 88.5% in test [1] (setting [7]); 51.2% in test [1] (setting [3]); 94.6% in test [1] (setting [14]). For the same molecule, the nuclei count, normalised was determined as 89.6% in test [1] (setting [15]), 76.5% in test [1] (setting [16]), 85.4% in test [1] (setting [8]) and 34.6% in test [1] (setting [4]). Besides, the p53-positive nuclei, normalised in test [2] (setting [17]) is 0.242% (inactive); in test [2] (setting [18]), 0.104% (inactive); in test [2] (setting [19]) it was -0.113% (inactive); in test [2] (setting [9]), -0.0271% (inactive); in test [2] (setting [5]) it was -0.0215% (inactive); in test [2] (setting [20]) it was 0.00102%. For the same molecule, the p53-positive nuclei, normalised in test [2] (setting [21]) is -0.0368%; in test [2] (setting [22]), -0.0914%; in test [2] (setting [10]) it was -0.218%; in test [2] (setting [6]), -0.22%.

With `CC(CCC(=O)O)C1CC[C@H]2[C@@H]3C(O)C[C@@H]4CC(O)CC[C@]4(C)[C@@H]3CC[C@]12C` (stereo partly drawn), the nuclei count, normalised in test [1] (setting [11]) stood at 103%; in test [1] (setting [12]), 104%; in test [1] (setting [13]), 103%; in test [1] (setting [3]), 105%; in test [1] (setting [14]), 101%; in test [1] (setting [15]) it was 101%. The nuclei count, normalised was 100% in test [1] (setting [16]) and 106% in test [1] (setting [4]). Besides, the p53-positive nuclei, normalised in test [2] (setting [17]) was 0.0117% (inactive); in test [2] (setting [18]) it was -0.178% (inactive); in test [2] (setting [19]), 0.0148% (inactive); in test [2] (setting [5]), -0.147% (inactive); in test [2] (setting [20]), 0.00498%; in test [2] (setting [21]), -0.109%. Besides, the p53-positive nuclei, normalised in test [2] (setting [22]) is -0.106%; in test [2] (setting [6]), -0.11%.

In the case of `O=C(C=Cc1ccc(CN(CCO)CCc2c[nH]c3ccccc23)cc1)NO`, the results for the nuclei count, normalised in test [1] (setting [7]) and in test [1] (setting [8]) were 37.8% and 20.4%, respectively. Besides, the p53-positive nuclei, normalised in test [2] (setting [9]) is 113% (active); in test [2] (setting [10]) it was 94.4%.

For `O=C(O)CCCc1c[nH]c2ccccc12`, the nuclei count, normalised in test [1] (setting [7]) came out at 110%; in test [1] (setting [8]), 101%. Further, the p53-positive nuclei, normalised in test [2] (setting [9]) is -0.0398% (inactive); in test [2] (setting [10]), 2.53%.

Take `OCc1c[nH]c2ccccc12`: the nuclei count, normalised in test [1] (setting [11]) worked out at 116%; in test [1] (setting [12]) it was 113%; in test [1] (setting [13]), 124%; in test [1] (setting [7]) it was 121%; in test [1] (setting [3]), 113%; in test [1] (setting [14]), 111%. Further, the nuclei count, normalised in test [1] (setting [15]) turned out to be 105%; in test [1] (setting [16]), 115%; in test [1] (setting [8]) it was 105%; in test [1] (setting [4]), 106%. The p53-positive nuclei, normalised in test [2] (setting [17]) is -0.0881% (inactive); in test [2] (setting [18]), 0.33% (inactive); in test [2] (setting [19]), 0.0198% (inactive); in test [2] (setting [9]), -0.0843% (inactive); in test [2] (setting [5]) it was -0.042% (inactive); in test [2] (setting [20]), -0.0144%. The p53-positive nuclei, normalised is 0.188% in test [2] (setting [21]), 0.151% in test [2] (setting [22]), -0.374% in test [2] (setting [10]) and 0.0508% in test [2] (setting [6]).
